Where “and” joins values, the source holds several entries; their conditions need not be identical. Equal values may be shown once. Records with an inconclusive call do not appear. A structure can be active in one record and inactive in another. Calls of active or inactive are those of the source. Unless noted, the call rests on the fitted dose curve; in most records, active means well fitted curve in the direction sought with a large enough effect in the repeat runs; inconclusive means weak or mixed curves; inactive means no such curve, though single readings can be large; an effect the other way counts as inactive or inconclusive.
Assays:
[1] = qHTS assay to identify small molecule antagonists of the androgen receptor (AR) signaling pathway using the MDA cell line in the presence of 0.5 nM R1881 - cell viability counter screen (AID 1259242); further: nearly all actives have a fitted effect of over 45% in size
Method in brief: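 Fluorescence from CellTiter-Fluor, which reports protease activity of live cells, was read 30 min after reagent addition to MDA-kb2 cells that had been incubated 16 hr with compound and 0.5 nM R1881.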

[2] = target: Androgen receptor (Homo sapiens) (UniProt P10275); test: qHTS assay to identify small molecule antagonists of the androgen receptor (AR) signaling pathway using the MDA cell line in the presence of 0.5 nM R1881 (AID 1259243); further: nearly all actives have a fitted effect of over 50% in size; further: potency means the concentration at half of the fitted maximal effect
Androgen receptor (Homo sapiens), sequence (P10275 whole entry, looked up): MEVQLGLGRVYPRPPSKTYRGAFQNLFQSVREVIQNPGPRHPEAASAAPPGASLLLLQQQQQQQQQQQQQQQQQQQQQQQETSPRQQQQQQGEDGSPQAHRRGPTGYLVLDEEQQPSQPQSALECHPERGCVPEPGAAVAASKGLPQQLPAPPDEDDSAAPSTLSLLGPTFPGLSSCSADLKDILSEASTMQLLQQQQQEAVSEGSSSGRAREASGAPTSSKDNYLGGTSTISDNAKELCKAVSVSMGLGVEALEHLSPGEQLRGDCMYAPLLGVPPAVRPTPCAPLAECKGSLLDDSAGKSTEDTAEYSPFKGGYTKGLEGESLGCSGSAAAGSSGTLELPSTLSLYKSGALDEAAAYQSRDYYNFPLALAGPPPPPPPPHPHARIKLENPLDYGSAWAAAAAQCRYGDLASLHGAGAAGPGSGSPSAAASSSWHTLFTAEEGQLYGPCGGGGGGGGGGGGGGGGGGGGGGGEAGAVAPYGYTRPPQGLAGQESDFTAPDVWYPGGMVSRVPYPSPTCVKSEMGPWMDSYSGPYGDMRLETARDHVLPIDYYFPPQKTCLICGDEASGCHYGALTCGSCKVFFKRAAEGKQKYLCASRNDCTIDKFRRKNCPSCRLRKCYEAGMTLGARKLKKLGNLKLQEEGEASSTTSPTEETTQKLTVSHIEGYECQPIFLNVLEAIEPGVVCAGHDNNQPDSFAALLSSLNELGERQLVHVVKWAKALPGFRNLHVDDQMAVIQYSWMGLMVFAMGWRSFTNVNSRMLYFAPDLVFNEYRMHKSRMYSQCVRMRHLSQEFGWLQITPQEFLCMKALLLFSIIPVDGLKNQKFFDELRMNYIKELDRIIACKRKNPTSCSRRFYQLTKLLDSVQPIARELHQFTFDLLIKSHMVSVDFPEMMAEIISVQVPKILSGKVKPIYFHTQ
Method in brief: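 Inhibition of R1881 (0.5 nM final) induced reporter signal was measured in human MDA-kb2 cells; note the MMTV promoter also responds to GR. Exposure lasted 16 hr at 37C.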

[3] = target: Estrogen receptor (Homo sapiens) (UniProt P03372); test: qHTS assay to identify small molecule antagonists of the estrogen receptor alpha (ER-alpha) signaling pathway using the BG1 cell line in the presence of 0.1 nM 17-beta-estradiol (AID 1259244); further: nearly all actives have a fitted effect of over 50% in size; further: potency means the concentration at half of the fitted maximal effect
Estrogen receptor (Homo sapiens), sequence (P03372 whole entry, looked up): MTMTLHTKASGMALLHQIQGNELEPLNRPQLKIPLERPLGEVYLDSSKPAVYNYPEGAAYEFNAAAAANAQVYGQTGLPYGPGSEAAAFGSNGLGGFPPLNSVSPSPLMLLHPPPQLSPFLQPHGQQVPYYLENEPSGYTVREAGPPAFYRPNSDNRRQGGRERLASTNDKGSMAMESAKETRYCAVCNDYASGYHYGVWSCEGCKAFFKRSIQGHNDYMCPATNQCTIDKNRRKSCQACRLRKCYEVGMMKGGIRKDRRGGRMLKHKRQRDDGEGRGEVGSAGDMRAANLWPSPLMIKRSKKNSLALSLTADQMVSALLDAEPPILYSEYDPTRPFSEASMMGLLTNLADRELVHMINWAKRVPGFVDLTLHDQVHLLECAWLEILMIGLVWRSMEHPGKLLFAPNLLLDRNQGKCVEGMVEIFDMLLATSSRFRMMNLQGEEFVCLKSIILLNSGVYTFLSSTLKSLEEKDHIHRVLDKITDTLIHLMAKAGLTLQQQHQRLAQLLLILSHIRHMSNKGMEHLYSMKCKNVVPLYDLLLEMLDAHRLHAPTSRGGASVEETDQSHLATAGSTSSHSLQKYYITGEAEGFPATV
Method in brief: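 Quantitative high-throughput screen in VM7Luc4E2 cells: compound plus 0.1 nM E2 (final), 22 h, 37C, 5% CO2; ONE-Glo added, 30 min room temperature, luminescence measured.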

[4] = qHTS assay to identify small molecule HDAC inhibitors - cell viability counter screen (AID 1259365); further: series mostly up to about 92 µM; nearly all actives have a fitted effect of over 50% in size
Method in brief: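 HCT-116 (wild type), 1,500 cells/well, overnight 37C/5% CO2; compound in DMSO 2hr; CellTiter-Glo 30min RT; luminescence read.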

[5] = qHTS assay to identify small molecule agonists of the sonic hedgehog signaling (Shh) pathway - cell viability counter screen (AID 1259366); further: nearly all actives have a fitted effect of over 50% in size
Method in brief: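 CellTiter-Fluor fluorescence read-out, 1 hr at 37C, added after 23hr compound exposure. Cells: 3T3 Gli1-Luc, an NIH/3T3 clone with stably integrated Gli1-Luc reporter, plated 4hr before compound.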

[6] = qHTS assay to identify small molecule antagonists of the sonic hedgehog signaling (Shh) pathway - cell viability counter screen (AID 1259367); further: nearly all actives have a fitted effect of over 55% in size
Method in brief: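 Seed 3T3 Gli1-Luc cells at 2,000 per well; incubate 4 hr; add compound in DMSO, then conditioned medium; incubate at 37C with 5% CO2; add CellTiter-Fluor after 23 hr; read fluorescence 1 hr later.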

[7] = qHTS assay to identify small molecule agonists of the sonic hedgehog signaling (Shh) pathway (AID 1259368; calls by dose curve;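 further: NIH/3T3-derived 3T3Gli1-Luc cells carrying a stable Gli1-driven firefly luciferase reporter; series mostly up to about 92 µM; nearly all actives have a fitted effect of over 15% in size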)
Method in brief: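 Luminescent signal was taken as a measure of Gli1-controlled luciferase expression in stably transfected NIH/3T3-derived cells that had been treated for 24 hr with compounds delivered in DMSO.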

[8] = qHTS assay to identify small molecule antagonists of the sonic hedgehog signaling (Shh) pathway (AID 1259369; calls by dose curve; further: nearly all actives have a fitted effect of over 45% in size; further: potency means the concentration at half of the fitted maximal effect)
Method in brief: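 Screening used 3T3Gli1-Luc cells at 2,000 per well, compounds delivered in DMSO, and conditioned medium as agonist stimulus; plates incubated 24hr at 37 C and 5% CO2 before a 30min luciferase step.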

[9] = qHTS assay to identify small molecule HDAC inhibitors (AID 1259364); further: top concentration of the series differs between compounds; nearly all actives have a fitted effect of over 45% in size
Method in brief: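 Endogenous HDAC class I/II activity was measured in wild-type HCT-116 cells by HDAC-Glo luminescence after 2 h compound treatment.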

[10] = qHTS assay to identify small molecule phospholipidosis (PLD) inducers (AID 1259344; active means well fitted curve in the direction sought with a large enough effect; an effect the other way counts as inactive or inconclusive)
Method in brief: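 Quantitative HTS in HepG2: compound plus LipidTOX Red dye for 24 h, paraformaldehyde fixation with Hoechst 33342, widefield high-content imaging; amiodarone as positive and DMSO as negative control.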
On the % scale 0 is the no-effect control and ±100 the full control effect.

CC(Cc1ccccc1)NCCCCl (centres undefined)
inactive: Potency [1] | Potency [2] | Potency [3] | outcome [4] | Potency [5] | Potency [6] | outcome [7] | Potency [8]

CC[C@H](N)c1ccccc1
inactive: Potency [1] | Potency [2] | Potency [3] | Potency [9] | Potency [5] | Potency [6] | outcome [7] | Potency [8]

N[C@@H]1C[C@H]1c1ccccc1
inactive: Potency [1] | Potency [2] | Potency [3] | Potency [9] | outcome [4] | Potency [5] | Potency [6] | outcome [7] | Potency [8]

[O-][Br+2]([O-])O
inactive: Potency [1] | Potency [2] | Potency [3] | Potency [9] | outcome [4] | Potency [5] | Potency [6] | outcome [7]

OP(O)c1ccccc1
inactive: Potency [1] | Potency [2] | Potency [3] | Potency [9] | Potency [5] | Potency [6] | outcome [7] | Potency [8]

CCN(CC)C1CCCCC1
inactive: Potency [1] | Potency [2] | Potency [3] | Potency [9] | outcome [4] | Potency [6] | outcome [7] | Potency [8]

CC(C)N(Cc1ccccc1)C(=O)C(C)(C)C
inactive: Potency [1] | Potency [2] | Potency [9] | outcome [4] | Potency [5] | Potency [6] | outcome [7]

O=c1[nH]c2ccccc2n1C1CCNCC1
inactive: Potency [1] | Potency [2] | Potency [3] | outcome [4] | Potency [5] | Potency [6] | outcome [7]

CCNc1nc(Cl)nc(NC(C)(C)C)n1
active: Potency [8] 969 nM
inactive: Potency [1] | Potency [2] | Potency [3] | Potency [9] | outcome [4] | Potency [5] | Potency [6] | outcome [7]

CC(C)(N)Cc1ccccc1Cl
inactive: Potency [1] | Potency [2] | Potency [3] | Potency [9] | outcome [4] | Potency [5] | Potency [6] | outcome [7] | Potency [8]

CN(C)C(=O)Oc1cc(OC(=O)N(C)C)cc(C(O)CNC(C)(C)C)c1 (centres undefined)
inactive: Potency [1] | Potency [2] | Potency [3] | Potency [10] | Potency [9] | outcome [4] | Potency [5] | outcome [7] | Potency [8]

CCSC(=O)Cl
inactive: Potency [1] | Potency [2] | Potency [9] | outcome [4] | Potency [5] | Potency [6]

Clc1cc2c(cc1Cl)Oc1cc(Cl)c(Cl)cc1O2
inactive: viability change, negative = cytotoxic [1] -3.69% [at 0.349 µM] | activity, negative = inhibition [2] 16.7% [at 0.349 µM] | activity change, negative = inhibition [9] 0.908% [at 0.349 µM] | activity change, negative = cytotoxicity [4] 6.76% [at 0.349 µM] | viability change, negative = cytotoxic [5] -1.46% [at 0.349 µM] | viability change, negative = cytotoxic [6] 1.51% [at 0.349 µM] | activity change [7] 0.117% [at 0.349 µM] | activity change, negative = inhibition [8] -6.77% [at 0.349 µM]

COC(=O)c1ccc(CBr)cc1
inactive: Potency [1] | Potency [2] | Potency [3] | outcome [4] | Potency [5] | outcome [7]

CCCOC(=O)c1cncn1C(C)c1ccccc1 (centres undefined)
inactive: Potency [1] | Potency [2] | Potency [3] | Potency [9] | outcome [4] | Potency [6] | outcome [7] | Potency [8]

CCOC1Oc2ccc(OS(C)(=O)=O)cc2C1(C)C (centres undefined)
inactive: Potency [1] | Potency [9] | Potency [5] | outcome [7] | Potency [8]
active: Potency [2] 60.6 µM | Potency [3] 54 µM

C[C@H]1CCCC(=O)CCC/C=C/c2cc(O)cc(O)c2C(=O)O1
14.8 µM (active) and inactive: Potency [8]
active: Potency [2] 20.9 µM | Potency [3] 23.4 µM and 25.2 µM
inactive: Potency [1] | outcome [4] | outcome [7]

CCC(CC)(CNC(=O)CCCO)c1cccc(OC)c1
inactive: Potency [1] | Potency [2] | Potency [3] | Potency [9] | outcome [4] | Potency [5] | Potency [6] | outcome [7] | Potency [8]

CCN[C@@H](C)Cc1ccccc1
inactive: Potency [1] | Potency [2] | Potency [3] | outcome [4] | Potency [5] | outcome [7] | Potency [8]

CC[C@@H](CO)NC(=O)[C@@H]1C=C2c3cccc4[nH]cc(c34)C[C@H]2N(C)C1
inactive: Potency [1] | Potency [2] | Potency [10] | Potency [9] | outcome [4] | Potency [5] | Potency [6] | outcome [7] | Potency [8]

CCOC(=O)CC(SP(=S)(OC)OC)C(=O)OCC (centres undefined)
inactive: Potency [1] | Potency [2] | Potency [3] | Potency [10] | Potency [5] | outcome [7]

CCCOc1nn(C(=O)NS(=O)(=O)c2ccccc2C(=O)OC)c(=O)n1C
inactive: Potency [1] | Potency [2] | Potency [9] | outcome [4] | Potency [5] | Potency [6] | outcome [7]

CCOP(=S)(OCC)SCCl
inactive: Potency [1] | Potency [2] | Potency [9] | outcome [4] | Potency [5] | Potency [6] | outcome [7] | Potency [8]

COC[C@@H](NC(C)=O)C(=O)NCc1ccccc1
inactive: Potency [1] | Potency [2] | Potency [9] | outcome [4] | Potency [5] | Potency [6] | outcome [7]

C[C@H](N)C(=O)c1ccccc1
inactive: Potency [1] | Potency [2] | Potency [3] | outcome [4] | Potency [5] | outcome [7] | Potency [8]

CNC(=O)O/N=C(/CSC)C(C)(C)C
inactive: Potency [1] | Potency [2] | Potency [3] | Potency [9] | outcome [4] | Potency [5] | outcome [7] | Potency [8]

Cc1ccc(S(=O)(=O)N[C@@H](CCCCN)C(=O)CCl)cc1
inactive: Potency [1] | Potency [2] | Potency [10] | Potency [9] | outcome [4] | Potency [5] | Potency [6] | outcome [7] | Potency [8]

CNC(=O)NC(O)C(Cl)(Cl)Cl (centres undefined)
inactive: Potency [1] | Potency [2] | Potency [3] | Potency [9] | outcome [4] | Potency [5] | Potency [6] | outcome [7]

O=C(Cl)/C=C/C(=O)Cl
inactive: Potency [1] | Potency [2] | Potency [3] | Potency [9] | outcome [4] | Potency [6] | outcome [7] | Potency [8]

— PubChem BioAssay (Tox21)
